Source: PubChem BioAssay AID686978 (National Center for Advancing Translational Sciences (NCATS), 2013)
“And” between values parts separate entries of the source, which are not always exact repeats. Identical values can stand only once. Out of some 420,000 compounds screened, about 64,000 (15%) were called active. Inconclusive results (about 27%) are left out. Not all results are given here. Unmarked numbers belong to inactive results. Calls follow the shape of the dose curve; as a rule, active = well fitted inhibition curve with a large enough effect; inconclusive = small, poorly fitted or top-dose-only effect; inactive = flat fitted curve, though single readings scatter. Peptide text beside a SMILES is read from it.

Test: qHTS for Inhibitors of human tyrosyl-DNA phosphodiesterase 1 (TDP1): qHTS in cells in absence of CPT; also: nearly all actives have a fitted effect of over 55% in size
Settings: DT40 Tdp1-/- hTDP1 cells, no CPT, ATP luminescence, 48 h; activity change, negative = growth inhibition: at 46.2 µM (top of the series)
Procedure, shortened: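 Growth kinetics read by CellTiter-Glo luminescence after ≥48 hr at 37 °C. Cells: DT40 Tdp1-/- stably carrying human TDP1, 400 per well, compound exposure in the absence of CPT (DMSO vehicle).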
% is scaled to controls: 0 for no effect and ±100 for the full control effect; potency is read from the fitted curve at half-maximal effect.

| Compound | activity change, negative = growth inhibition [%] | Potency |
| --- | --- | --- |
| Brc1cc(Br)c(Oc2cc(Br)c(Br)cc2Br)cc1Br | -18.6 |  |
| C=CCOc1ccc(/C=C/C(=O)OCC(=O)NC2CCCCCC2)cc1 | -3.43 |  |
| O=S(=O)(c1ccc(F)cc1)N1CC=C(c2ccccc2)CC1 | -29.1 |  |
| CCOc1c(Cl)cc(/C=N/O)cc1OC | -16.3 |  |
| N#CCSc1nc2ccc(N3CCOCC3)cc2c(=O)n1CCc1ccccc1 |  | 20.6 µM (active) |
| CCn1c(/C=C/c2ccc([N+](=O)[O-])o2)nc2ccccc2c1=O |  | 2.59 µM (active) |
| CCOC(=O)N1CCN(C(=O)c2cnc3n(c2=O)CCS3)CC1 | -12.4 |  |
| O=C(c1cccc([N+](=O)[O-])c1)N1CCN(C(=O)c2ccco2)CC1 | -8.93 |  |
| Oc1ccc(-c2nnc(Nc3ccccc3)c3ccccc23)cc1 | 13.6 |  |
| FC(F)(F)c1ccccc1-c1cc(NCc2ccccc2)ncn1 |  | 9.2 µM (active) |
| OCCNc1nc2ccccc2n1-c1ncnc2sc3c(c12)CCC3 |  | 20.6 µM (active) |
| CC(C)c1ccc(NC(=S)NC2CC3C=CC2C3)cc1 (configuration not stated) |  | 29.1 µM (active) |
| CC1CC1C(=O)OCC(=O)Nc1cccc(F)c1 (configuration not stated) | 7.03 |  |
| CCC(C(=O)OCCN(CC)CC)c1ccccc1 (configuration not stated) | -14.4 |  |
| CCCCNC(=O)c1nc(C2CCN(S(=O)(=O)c3ccc(F)c(F)c3)CC2)oc1-c1cccc(C(F)(F)F)c1 | 2.36 |  |
| O=C(COc1ccc(/C=N/NC(=O)c2ccc(O)cc2)cc1)Nc1ccc([N+](=O)[O-])cc1 | -17.6 |  |
| O=[N+]([O-])c1ccccc1S(=O)(=O)Nc1cccc2cccnc12 |  | 2 µM (active) and 2.59 µM (active) |
| COc1ccccc1NC(=O)c1c(Br)cnn1C | -18.3 |  |
| CCN1C[C@@H]2[C@@H]3C(=O)N(C)C(=O)[C@@H]3[C@](C)(C1=O)N2C(=O)c1ccccc1 | -1.14 |  |
| S=C(NCC1CCCO1)N1CCN(c2ccc(Cl)c(Cl)c2)CC1 (configuration not stated) |  | 20.6 µM (active) |
| CCC1OC(C2CC2)CC2=C1C(=O)OC(C)(C)O2 (configuration not stated) | -5.73 |  |
| C=CCOc1cccc(CNCc2cccnc2)c1 | -2.47 |  |
| CN1CCNC(=O)C1CC(=O)N1CC=C(c2ccc(F)cc2)CC1 (configuration not stated) | 3.99 |  |
| N=C1C(=O)OCC1c1ccccc1NC(=O)CN1CCCCC1 (configuration not stated) | -8.68 |  |
| Cc1ccccc1Nc1nc(N)nc(COC(=O)CCC(=O)c2ccc(F)cc2)n1 | -24 |  |

| Compound | activity change, negative = growth inhibition [%] | Potency |
| --- | --- | --- |
| CC(C)C[C@@H](NC(=O)[C@H]1CCCN1C(=O)Cc1ccccc1)C(N)=O (HELM PEPTIDE1{[O=C(Cc1ccccc1)[*:2]].[dP].[dL].[am]}$$$$V2.0) | 6.33 |  |
| CCOc1ccc(/C=C/C(=O)OCC(=O)c2ccccc2OC)cc1OC |  | 20.6 µM (active) |
| CC(=O)c1ccc(NC(=O)c2cc(-c3cccs3)on2)cc1 | -22.4 |  |
| O=C(Nc1nccs1)C1CCCN1S(=O)(=O)c1cccc2cccnc12 (configuration not stated) | -9.03 |  |
| C=CCn1c(CNC(=O)c2ccco2)nnc1SCC(=O)c1ccc(OC)cc1 | -17.9 |  |
| CCOC(=O)c1nc(C)n(-c2ccc(Cl)cc2Cl)n1 | -12.1 |  |
| Cc1ccc(SCC(=O)Nc2nncs2)cc1 | 0.103 |  |
| COc1cccc(/C=N/Nc2ccc(S(=O)(=O)Nc3ccccc3C(=O)O)cc2[N+](=O)[O-])c1O | -4.64 |  |
| O=C(NCCN1CCOCC1)c1cnn(-c2nccc(-c3cccs3)n2)c1C1CC1 | -8 |  |
| Cc1ccc(C(=O)CCC(=O)N(C)CC(=O)Nc2c(Cl)cccc2Cl)cc1 | -20.5 |  |
| Cc1nc2ccc(NC(=O)c3cccc(S(=O)(=O)N4CCOCC4)c3)cc2s1 |  | 20.6 µM (active) |
| CCOC(=O)c1ccc(NC(=S)N2CCCC2)cc1 | 0.979 |  |
| Cc1ccc(NS(=O)(=O)c2c(C)[nH]c(=O)[nH]c2=O)cc1C | -4.65 |  |
| COc1cccc(N2C(=O)CC(N3CCc4ccccc4C3)C2=O)c1 (configuration not stated) | 7.01 |  |
| COc1ccc(C(=O)NC2CC2)cc1OC1CCN(Cc2ccc(SC)cc2)CC1 | -1.42 |  |
| O=S(=O)([N-]c1nc2ccccc2nc1-[n+]1ccc(Cc2ccccc2)cc1)c1ccc(Br)s1 |  | 14.6 µM (active) |
| COc1cccc(C(=O)NCC(=O)OCc2cc(=O)n3ccsc3n2)c1 | -1.07 |  |
| COc1cccc(CNC(=O)C2CCCN(S(=O)(=O)N3CC(C)CC(C)C3)C2)c1 (configuration not stated) | -6.42 |  |
| CCC(=O)N1CCCC1(C)C(=O)Nc1ccc2c(c1)CCN2C(C)=O (configuration not stated) | -2.32 |  |
| COc1ccc(CCNC(=O)CN(c2ccccc2)S(C)(=O)=O)cc1 | -14.2 |  |
| CCC(=O)N1CCc2cc(S(=O)(=O)NC(C(=O)N3CCc4ccccc4C3)C(C)C)ccc21 (configuration not stated) | -0.707 |  |
| Cc1ccc(N2C(=O)CC(N3CCSCC3)C2=O)c(C)c1 (configuration not stated) | 15.3 |  |
| CCC(=O)Nc1c(C)n[nH]c1C | -10 |  |
| COc1ccc(-c2ccc3c(c2)[C@@H]2C[C@H](N(C)S(=O)(=O)c4ccccc4)[C@H]([C@H](C)O)C(=O)N2CC3)cc1 |  | 16.4 µM (active) |
| O=C(CSc1nc2[nH]c(=O)[nH]c(=O)c2s1)Nc1cccc(F)c1 | -21.4 |  |

| Compound | activity change, negative = growth inhibition [%] | Potency |
| --- | --- | --- |
| O=C(CCc1ccccc1F)N1CCN(c2ccccc2)CC1 | -9.81 |  |
| C/C(=N\NC(=O)COc1c(C)cccc1C)c1cccs1 | -27.7 |  |
| CCCCCc1ccc(-c2ccc(C(=O)O)cc2)nc1 | -3.48 |  |
| COC(=O)c1[nH]c2ccc(Br)cc2c1NC(=O)Oc1ccccc1 | 1.63 |  |
| CC(=O)N1CCOc2ccc(S(=O)(=O)N3CCC(C(=O)Nc4ccccc4F)CC3)cc21 | 2 |  |
| CN1CCN(C2Cc3ccc(Cl)cc3Sc3ccc(F)cc32)CC1 (configuration not stated) |  | 18.4 µM (active) |
| Cc1ncc([N+](=O)[O-])n1CCOC(=O)c1ccc(Br)cc1 | -19.1 |  |
| OCCNCCCCOc1ccccc1F | -13.5 |  |
| COc1ccc(Br)cc1CNC(=O)c1cc(=O)[nH]c2ccc(S(=O)(=O)N3CCCC3)cc12 | -7.47 |  |
| Cc1ccccc1S(=O)(=O)Cc1ccc(C(=O)NCCN2CCCCC2C)o1 (configuration not stated) | -13.1 |  |
| O=C(NCCCn1ccnc1)/C(=C\c1ccccc1F)NC(=O)c1ccccc1 | -16.8 |  |
| Clc1ccc(C=NC23CN4CN(CN(C4)C2)C3)cc1 | 5.74 |  |
| O=C(c1ccc2c(c1)OCO2)N1CCOCC1 | 0.596 |  |
| CCNC(=S)Nc1ccc(OC(F)(F)F)cc1 | -24.4 |  |
| CC(C)(O)C(=O)NN(C(=O)c1ccccc1)c1cccc(Br)c1 | 4.16 |  |
| O=C(CNC(=O)Cc1ccccc1)NCC(=O)OCC(=O)c1ccccc1Cl | -18.5 |  |
| C=CCCC(=O)Nc1nc(C)c(-c2csc(Nc3ccc(Cl)cc3)n2)s1 |  | 13 µM (active) |
| CC(=O)c1ccc(N2CCN(S(=O)(=O)c3c(C)[nH]c(=O)[nH]c3=O)CC2)cc1 | -2.01 |  |
| CC(NCC(=O)Nc1ccccc1C(=O)NC1CC1)c1ccccc1Cl (configuration not stated) | 3.62 |  |
| NC(=O)C1CCN(C(=O)c2ccc(C(F)(F)F)cc2)CC1 | 10 |  |
| CCCCN(C(=O)c1nn(C)c(=O)c2ccccc12)c1c(N)n(CCC)c(=O)[nH]c1=O | 13.9 |  |
| COc1ccccc1-c1nnc(NC(=O)c2cccc(N3C(=O)CCC3=O)c2)o1 | 7.07 |  |
| CCOc1n[nH]c(-c2ccccc2)n1 | 15.3 |  |
| CCOc1ccc(/C=C(\C#N)c2nc3ccccc3c(=O)[nH]2)cc1OC | -28 |  |
| Cc1cc(NS(=O)(=O)c2ccc(NC(=O)C(C)Oc3cccc(C)c3C)cc2)nc(C)n1 (configuration not stated) | 1.7 |  |

| Compound | activity change, negative = growth inhibition [%] | Potency |
| --- | --- | --- |
| Cc1cc(C(F)(F)F)nc(SCC(=O)Nc2nccs2)n1 | 8.5 |  |
| COC(=O)C[n+]1cccc2ccccc21 | -21.6 |  |
| CC(NC(=O)c1cc(Sc2ccc(F)cc2F)nc2ccccc12)c1ccccc1 (configuration not stated) |  | 23.1 µM (active) |
| C/C(=N/NC(=O)c1ccn(C)n1)c1ccncc1 | 14.9 |  |
| CCCCCc1nnc(NC(=O)c2ccc(=O)n(C)n2)s1 | 2.05 |  |
| O=C(NCc1ccc(F)cc1F)[C@@H]1CCCN1C(=O)[C@@H]1CCCN1C(=O)c1cccc(Cl)c1 | -41.3 |  |
| C#Cc1ccc(NC(=O)C2(C)CCN2C(=O)Cc2ccc(-c3ccccc3)cc2)cc1 (configuration not stated) |  | 20.6 µM (active) |
| Cn1cc[n+](C)c1COc1ccc(C=O)cc1 | 2.67 |  |
| COC(=O)c1ccc(NC(=O)c2cccc3c2C(=O)N(C2CCCCC2)C3)cc1 | -3.73 |  |
| CCN(CC)C(=O)C(=O)c1cn(CC(=O)NCc2ccc3c(c2)OCO3)c2ccccc12 | -6.26 |  |
| C/C(=N\NS(=O)(=O)c1ccc(Cl)cc1)c1ccc(NC(=O)c2ccco2)cc1 | -12.3 |  |
| Cc1ccc(S(=O)(=O)N2CC(C)N(S(C)(=O)=O)C2)cc1 (configuration not stated) | -1.31 |  |
| CCC(c1nc2ccccc2[nH]1)n1c(=O)c(-c2cccs2)nc2ccccc21 (configuration not stated) |  | 18.4 µM (active) |
| Cc1nc2ccccc2nc1N/N=C/c1ccc(O)cc1O |  | 4.11 µM (active) |
| Cc1cccc(N2CCN(C(=O)CCS(=O)(=O)c3ccc4c(c3)NC(=O)C(C)S4)CC2)c1C (configuration not stated) |  | 25.9 µM (active) |
| Cc1nc(N2CCOCC2)nc2c1CCCC2 | -3.14 |  |
| COc1ccccc1CNC(=O)Cn1cc2c(n1)CCCC2 | 6.11 |  |
| CCN1C(=O)[C@@H]2[C@@H](c3ccc(-c4cccc(Cl)c4)cc3)N3CCC[C@@]3(C(=O)OC)[C@@H]2C1=O |  | 16.4 µM (active) |
| CN(Cc1ccccc1)c1ccc(-c2nc(-c3ccccc3)no2)cc1[N+](=O)[O-] | -28.4 |  |
| COc1ccccc1N(C)C(=O)c1cc(S(=O)(=O)N2CCc3ccccc32)cn1C |  | 25.9 µM (active) |
| O=C(O)CCCCOn1ccnc1 | -5.4 |  |
| CCOC(=O)C1CCN(C(=O)COC(=O)C2CCN(S(=O)(=O)c3ccc4c(c3)OCCO4)CC2)CC1 | -2.44 |  |
